From the supplement of paper PMC11150407 come the findings set out here.

Hit rate of the full screen: of about 2,100 compounds, about 180 (8.6%) showed an effect of 50% or more. Many of the other results were omitted from the sample, so strong results are more common in it than they were.

This assay relates to MOLM1 and UCSD/AML1 (averaged). Kind of assay: cell viability relative to DMSO control (POC); higher = less growth inhibition. Conditions: 1 µM; 72 h. The method, then:
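Primary viability screen in the 3q26 EVI1-high AML cell lines MOLM1 and UCSD/AML1 (1.5e3 cells/well, 384-well), compounds at 1 uM for 72 h. ATP CellTiter-Glo read-out given as percent of viable cells over DMSO control (POC), averaged over duplicates. DMSO was the negative control and 5 uM etoposide the positive control. This mapping covers the MicroSource Spectrum and Selleck anticancer libraries (drug names).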
As usually defined, the cell viability is a read-out of living cells in per cent, often relative to untreated cells. `CC(C)CCCC1(C)C=Cc2c(O)c3c(c(CCC(C)C)c2O1)OC12C(CC4CC1C(C)(C)OC2(CCC(C)C(=O)O)C4O)C3=O` (stereo not given): the cell viability came out at 106%.

For the molecule `CC[C@@H](C(=O)[C@@H](C)[C@@H](O)[C@H](C)[C@@H]1O[C@@H]([C@@H](CC)C(=O)O)CC[C@@H]1C)[C@H]1O[C@]2(C=C[C@@H](O)[C@]3(CC[C@@](C)([C@H]4CC[C@](O)(CC)[C@H](C)O4)O3)O2)[C@H](C)C[C@@H]1C`, the cell viability amounted to 20.9%.

Turning to `CC(C)=CCC[C@]1(C)C=Cc2c(O)c3c(c(CC=C(C)C)c2O1)O[C@]12C(=C[C@@H]4C[C@H]1C(C)(C)O[C@@]2(C/C=C(/C)C(N)=O)C4=O)C3=O`, the cell viability was 13.2%.

On to `CC(=O)O[C@@H]1C[C@H]2C(C)(C)C(=O)C=C[C@]2(C)[C@H]2CC[C@]3(C)C(=CC(=O)O[C@H]3c3ccoc3)[C@@]21C`, for which the cell viability worked out at 75.1%.

Regarding `C[CH2][Hg][S]c1ccccc1C(=O)[O-].[Na+]`, the cell viability was found to be 99.6%.

As to `CN1C2CCC1CC(O)C2` (stereo not given), the cell viability came out at 109%.

Take `COP(=S)(OC)Oc1ccc(Sc2ccc(OP(=S)(OC)OC)cc2)cc1`: the cell viability is 101%.

For the molecule `CC[C@@H](C)C(=O)O[C@H]1[C@H](O)[C@H]2[C@@H](CN3C[C@@H](C)CC[C@H]3[C@@]2(C)O)[C@@H]2C[C@]34O[C@]5(O)[C@@H](OC(=O)[C@@](C)(O)CC)CC[C@@]3(C)[C@@H]5[C@@H](OC(C)=O)[C@@H](OC(C)=O)[C@H]4[C@@]21O`, the cell viability came out at 89.1%.

Consider `CC(C)(O)[C@@H]1[C@H]2OC(=O)[C@@H]1[C@]1(O)C[C@H]3O[C@]34C(=O)O[C@H]2[C@]14C`, for which the cell viability came out at 87.8%.

With `CNC(=O)Oc1ccc2c(c1)[C@]1(C)CCN(C)[C@@H]1N2C`, the cell viability worked out at 106%.

Consider `COc1cc2c(cc1-c1cc3cc4ccoc4cc3oc1=O)OCO2`, for which the cell viability was 99.4%.

As to `O=C1CN=C(c2ccccc2Cl)c2cc([N+](=O)[O-])ccc2N1`, the cell viability turned out to be 87%.

Turning to `O=C1CCC[C@@H]2[C@H]3C[C@@H](CN12)[C@@H]1CCCCN1C3.[O-][Cl+3]([O-])([O-])O`, the cell viability worked out at 95.6%.

For the molecule `C[C@]12CC[C@H](O)C[C@H]1CC[C@@H]1[C@@H]2C[C@@H](O)[C@]2(C)[C@@H](C3=CC(=O)OC3)CC[C@]12O`, the cell viability worked out at 18.7%.

With `CC(C)(C)C(=O)C(Oc1ccc(Cl)cc1)n1cncn1` (stereo not given), the cell viability came to 99.8%.

Turning to `COc1c2c(cc3c1OCO3)CCN(C)C2`, the cell viability was found to be 119%.

For `C=C(C)c1cc2cc(C(C)=O)c(O)cc2o1`, the cell viability amounted to 104%.

In the case of `C/C=C/c1ccc2c(c1)OCO2`, the cell viability was found to be 108%.

`Cc1[nH]c2ccccc2c1CN(C)C`: the cell viability stood at 109%.

As to `CNC1CC(N)C(O)C(OC2OC(CO)C(O)C3OC4(OC(C(N)CO)C(O)C(O)C4O)OC23)C1O` (stereo not given), the cell viability was 103%.

Regarding `S=C=NCc1ccccc1`, the cell viability was 95.3%.

As to `CCCC(C)C1(CC)C(=O)NC(=S)NC1=O` (stereo not given), the cell viability turned out to be 96.6%.

For `CC1(C)C2C[C@@H](O)[C@]3(C)C(CC[C@@]4(C)[C@H](c5ccoc5)OC(=O)[C@H]5O[C@]543)[C@@]2(C)[C@@H](O)C[C@H]1O` (stereo not given in full), the cell viability was determined as 106%.

Take `CC(C)=CCC[C@]1(C)C=Cc2c(O)c3c(c(CC=C(C)C)c2O1)O[C@]12C(=C[C@@H]4C[C@H]1C(C)(C)O[C@@]2(C/C=C(/C)C(=O)O)C4=O)C3=O`: the cell viability stood at 1.06%.

For the molecule `CC[C@@]1(O)C[C@H](O[C@H]2C[C@H](N(C)C)[C@H](O)[C@H](C)O2)c2c(cc3c(c2O)C(=O)c2c(O)ccc(O)c2C3=O)[C@H]1C(=O)OC`, the cell viability amounted to 0.762%.

For `C[C@@H]1C(=O)O[C@H]2[C@H]1CC[C@@]1(C)C=CC(=O)[C@@]3(C)O[C@@]213` [EPOXY (4,5alpha)-4,5-DIHYDROSANTONIN], the cell viability stood at 95.7%.

Consider `Cc1ccc(O)cc1.Cc1cccc(O)c1.Cc1ccccc1O`, for which the cell viability turned out to be 98.6%.

As to `C[C@@H]1C[C@H](O)[C@@]2(O)[C@]13CC(=O)OC[C@@]2(C)[C@@](C)(O)C(=O)C3`, the cell viability was 92.3%.

For `CC(C)=CCCC1(C)C=Cc2c(O)c3c(c(CC=C(C)C)c2O1)OC12C(=CC4CC1C(C)(C)OC2(C/C=C(/C)C(=O)O)C4O)C3=O` (stereo not given), the cell viability amounted to 99.7%.

For the molecule `CC1=C2C(=CO[C@H](C)[C@H]2C)C(O)=C(C(=O)O)C1=O`, the cell viability was determined as 104%.

As for `Nc1ncn[nH]1`, the cell viability came to 109%.

As for `COc1cc2ccc(=O)oc2c2ccoc12`, the cell viability stood at 104%.

As to `C[C@]12CC[C@H](O)C[C@H]1CC[C@@H]1[C@@H]2CC[C@]2(C)[C@@H](C3=CC(=O)OC3)[C@@H](O)C[C@]12O`, the cell viability stood at 99.6%.

`c1ccc(/N=N/c2ccccc2)cc1`: the cell viability was determined as 96.4%.

As for `CCN1C[C@]2(OC(=O)c3ccccc3NC(C)=O)CC[C@H](OC)[C@@]34[C@@H]2C[C@@H]([C@@H]13)[C@@]1(O)C[C@H](OC)[C@H]2C[C@@H]4[C@]1(O)[C@H]2OC`, the cell viability is 96.8%.

Consider `C[C@]12CC[C@H](O)C[C@@H]1CC[C@@H]1[C@@H]2CC[C@]2(C)C(=O)CC[C@@H]12`, for which the cell viability is 98.7%.

In the case of `CC(=O)C1CCC2C3CCC4C[C@H](O)CCC4(C)C3C[C@H](O)C12C` (stereo partly drawn) [DIHYDROXY (3alpha,12alpha)PREGNAN-20-ONE], the cell viability was found to be 105%.

For the molecule `O=C(NC(=O)c1ccccc1Cl)Nc1ccc(OC(F)(F)F)cc1`, the cell viability is 113%.

`O=C(NC(=O)c1c(F)cccc1F)Nc1ccc(Cl)cc1`: the cell viability came out at 118%.

With `CC(=O)O[C@H]1CC[C@@]2(C)[C@H](CC[C@@H]3[C@@H]2CC[C@]2(C)[C@@H](C4=CC(=O)OC4)[C@@H](OC(C)=O)C[C@]32O)C1`, the cell viability came out at 2.29%.

For the molecule `CC[C@H]1[C@@H]2C[C@H]3[C@@H]4N(C)c5ccccc5[C@]45C[C@@H]([C@@H]2[C@H]5O)N3[C@@H]1O`, the cell viability is 109%.

`COc1ccc(CCN2CCC(Nc3nc4ccccc4n3Cc3ccc(F)cc3)CC2)cc1`: the cell viability was determined as 95.2%.

As for `C[C@]12C=CC(=O)C=C1CC[C@@H]1[C@@H]2CC[C@]2(C)C(=O)CC[C@@H]12`, the cell viability worked out at 101%.

In the case of `C[C@]12CCC(=O)C=C1C=C[C@@H]1[C@@H]2CC[C@@]2(C)[C@H]1CC[C@@]2(O)CCC(=O)O`, the cell viability is 111%.

`CC(C)N(CCC(C(N)=O)(c1ccccc1)c1ccccn1)C(C)C` (stereo not given): the cell viability was 113%.

As for `CC1=C(O)C(=O)C=C2C1=CC=C1[C@@]2(C)CC[C@@]2(C)[C@@H]3C[C@](C)(C(=O)O)CC[C@]3(C)CC[C@]12C`, the cell viability was determined as 30.1%.

For the molecule `Cc1ncc(CNC(=O)N(CCCl)N=O)c(N)n1`, the cell viability was found to be 111%.

As for `CC(=O)[C@H]1CC[C@H]2[C@@H]3CC[C@H]4C[C@H](O)CC[C@]4(C)[C@H]3CC[C@]12C`, the cell viability amounted to 87.7%.

`CC(=O)O[C@H]1[C@H]2[C@@H](OC(=O)Cc3ccccc3)[C@@H](C)C[C@]2(OC(C)=O)C(=O)/C(C)=C/[C@@H]2[C@H](CC[C@@]13CO3)C2(C)C`: the cell viability is 96.8%.

`CC1(C)C(=O)C=C[C@@]2(C)C1=C(O)C(=O)[C@]1(C)[C@@H]2CC[C@@]2(C)[C@H](c3ccoc3)C[C@H]3O[C@]321`: the cell viability is 85.9%.

For the molecule `COc1cc2c(c(OC)c1OC)-c1ccc(OC)c(=O)cc1[C@@H](NC(C)=O)CC2`, the cell viability was 6.75%.

In the case of `CNC(C)[C@H](O)c1ccccc1` (stereo not given in full), the cell viability was determined as 93.6%.

Consider `CC(=O)O[C@H]1C[C@@H]2CC[C@@H]3[C@H](CC[C@@]4(C)[C@H]3C[C@H]([N+]3(C)CCCCC3)[C@@H]4OC(C)=O)[C@@]2(C)C[C@@H]1[N+]1(C)CCCCC1`, for which the cell viability came out at 88.6%.

With `CC[C@@H](C(=O)[C@@H](C)[C@@H](O)[C@H](C)[C@@H]1O[C@@H]([C@@H](CC)C(=O)O)CC[C@@H]1C)[C@H]1O[C@]2(C=C[C@@H](O)[C@]3(CC[C@@](C)([C@H]4CC[C@](O)(CC)[C@H](C)O4)O3)O2)[C@H](C)C[C@@H]1C` [Salinomycin (Procoxacin)], the cell viability is 68.4%.

As for `C[C@@H]1O[C@@H](O[C@H]2CC[C@]3(C=O)[C@H]4CC[C@]5(C)[C@@H](C6=CC(=O)OC6)CC[C@]5(O)[C@@H]4CC[C@]3(O)C2)[C@H](O)[C@H](O)[C@H]1O`, the cell viability was 1.83%.

Turning to `NCC(=O)c1ccccc1`, the cell viability was 130%.

With `CC(C)[C@]12O[C@H]1[C@@H]1O[C@]13[C@]1(O[C@H]1C[C@H]1C4=C(CC[C@@]13C)C(=O)OC4)[C@@H]2O` [Triptolide], the cell viability is 2.21%.

Consider `COc1ccc(C[C@H]2NC[C@H](O)[C@H]2OC(C)=O)cc1`, for which the cell viability came out at 3.59%.

As to `C[C@H]1CC[C@]2(NC1)O[C@H]1C[C@H]3[C@@H]4CC[C@H]5C[C@@H](O[C@@H]6O[C@H](CO)[C@H](O[C@@H]7O[C@H](CO)[C@@H](O)[C@H](O[C@@H]8OC[C@@H](O)[C@H](O)[C@H]8O)[C@H]7O[C@@H]7O[C@H](CO)[C@@H](O)[C@H](O)[C@H]7O)[C@H](O)[C@H]6O)CC[C@]5(C)[C@H]4CC[C@]3(C)[C@H]1[C@@H]2C`, the cell viability is 65.2%.

As to `C[C@@H]1C[C@@H]([C@H](O)CC2CC(=O)NC(=O)C2)C(=O)[C@@H](C)C1`, the cell viability worked out at 18.4%.

Regarding `CC(C)c1cc2c(c(O)c1O)[C@@]1(C(=O)O)CCCC(C)(C)[C@@H]1CC2`, the cell viability was 107%.

With `C[C@]12CC[C@H]3[C@@H](CCC4=CC(=O)CC[C@@]43C)[C@@H]1CC[C@@H]2O`, the cell viability was 103%.

For `C=CCc1ccc(OC)cc1`, the cell viability turned out to be 107%.

As to `CC1=CCCC2C1(C)CCC(C)C2(C)CC/C(C)=C/Cn1c[n+](C)c2c(N)ncnc21` (stereo not given) [AGELASINE (stereochemistry of diterpene unknown)], the cell viability stood at 109%.

`CC(=O)OC1CCC23C(=O)OC45CCC(C6=CC(=O)OC6)C4(C)CCC2C5CCC3(O)C1` (stereo not given): the cell viability came out at 5.23%.
